Where “and” joins values, the source holds several entries; their conditions need not be identical. Equal entries are not always repeated. Inconclusive results are not listed. Calls of active or inactive are those of the source. Unless noted, the call rests on the fitted dose curve; in most records, active means well fitted curve in the direction sought with a large enough effect in the repeat runs; inconclusive means weak or mixed curves; inactive means no such curve, though single readings can be large; an effect the other way counts as inactive or inconclusive.

Among the data in PubChem BioAssay (Tox21) are Potency and outcome values, retold here.

A short description of assay [1]: qHTS assay to identify small molecule agonists of the vitamin D receptor (VDR) signaling pathway - cell viability counter screen (AID 743224). Further: nearly all actives have a fitted effect of over 50% in size. Summed up: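 Plated VDR-bla cells (4 h, 37C) received compound, incubated 16 h, then LiveBLAzer substrate 2 h RT; CellTiter-Glo added afterwards, luminescence read at 30 min.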
Assay [2] in a line: qHTS assay to identify small molecule antagonists of the vitamin D receptor (VDR) signaling pathway - cell viability counter screen (AID 743225). Further: nearly all actives have a fitted effect of over 50% in size. Summed up: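 Cells (VDR-UAS-bla HEK 293T) are plated, rested 4 h at 37C, dosed with compound and 3 nM final 1-alpha,25-dihydroxy vitamin D3, and incubated 16 h. Viability is taken from CellTiter-Glo luminescence in the reporter wells.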
On the technique in general: qHTS replaces the single test concentration by a dilution series.

A short description of assay [3]: qHTS assay to identify small molecule agonists of the NFkB signaling pathway (AID 1159509; active means well fitted curve in the direction sought with a large enough effect in the signal ratio in the repeat runs, not every such curve was filed as active; the % refers to the signal ratio). Summed up:
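After overnight attachment, reporter cells received test compounds, DMSO or positive controls and were incubated 5 hr at 37 C. FRET substrate was then added for 1.5 hr at room temperature before dual-emission fluorescence reading.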

Assay [4] is described as follows: qHTS assay to identify small molecule agonists of the NFkB signaling pathway - cell viability counter screen (AID 1159515; calls by dose curve; further: nearly all actives have a fitted effect of over 55% in size). Summed up:
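Using the same wells as the NFkB reporter read, ME-180 NFkB-bla cells given compounds for 5 hr were assessed for viability via CellTiter-Glo, with luminescence taken after a 30 min room-temperature incubation.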

Assay [5] can be described thus: qHTS assay to identify small molecule agonists of the endoplasmic reticulum stress response signaling pathway (AID 1159516; active means well fitted activation curve with a large enough effect in the signal ratio in the repeat runs, not every such curve was filed as active; the % refers to the signal ratio). The method, boiled down: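 An ESRE-bla HeLa cell assay: compounds were pin-transferred from DMSO onto overnight-plated cells and left 5 hr at 37 C. Substrate was then loaded for 2 hr at room temperature before reading fluorescence at 460 nm and 530 nm.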

Assay [6] in a line: qHTS assay to identify small molecule agonists of the endoplasmic reticulum stress response signaling pathway - cell viability counter screen (AID 1159517; calls by dose curve;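 further: HeLa cells carrying an ER stress response element beta-lactamase reporter; nearly all actives have a fitted effect of over 50% in size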). The method, boiled down:
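Counter-screen wells were identical to the reporter wells. Cells were plated at 1,500 per well and dosed for 5 hr, then read for luminescence 30 min after CellTiter-Glo addition.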

Assay [7] can be described thus: qHTS assay to identify small molecule antagonists of the retinoid-related orphan receptor gamma (ROR-gamma) signaling pathway - cell viability counter screen (AID 1159520). Further: nearly all actives have a fitted effect of over 50% in size. Further: potency means the concentration at half of the fitted maximal effect. The method, boiled down:
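Tet-on ROR gamma CHO cells were given compounds for 2 hr, then doxycycline hyclate at 1 uM final, and incubated 16 hr at 37 C. Viability was measured as ATP content by CellTiter-Glo luminescence.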

The target in assay [8] is Nuclear receptor ROR-gamma (Homo sapiens) (UniProt P51449). Nature of the assay: qHTS assay to identify small molecule antagonists of the retinoid-related orphan receptor gamma (ROR-gamma) signaling pathway (AID 1159521; further: nearly all actives have a fitted effect of over 50% in size; further: potency means the concentration at half of the fitted maximal effect). The method, boiled down: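 RORγ antagonism is scored from reduced reporter luminescence in Tet-on CHO cells. Induction used 1 uM final doxycycline hyclate for 16 h at 37 C, following a 2 h compound exposure.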

Assay [9] in a line: qHTS assay to identify small molecule agonists of the AP-1 signaling pathway - cell viability counter screen (AID 1159525; calls by dose curve; further: nearly all actives have a fitted effect of over 55% in size). Summed up: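 AP-1-bla ME-180 cells in Opti-MEM with 0.5% dialyzed FBS, compound exposure 5 h at 37 C in 15-point titration. Viability read in the same wells as ATP content by CellTiter-Glo luminescence, normalised to tetra-n-octylammonium bromide and DMSO controls.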

A short description of assay [10]: qHTS assay to identify small molecule agonists of the AP-1 signaling pathway (AID 1159526; calls by dose curve).
Assay [11] deals with Retinoic acid receptor RXR-alpha (Homo sapiens) (UniProt P19793). Nature of the assay: qHTS assay to identify small molecule agonists of the RXR signaling pathway (AID 1159527; calls by dose curve; further: nearly all actives have a fitted effect of over 35% in size). Summed up:
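qHTS of the Tox21 10K library in GeneBLAzer RXR-alpha HEK 293T cells carrying a beta-lactamase reporter […]; 16 hr treatment, 9-cis retinoic acid as agonist control, FRET read-out.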

Assay [12] is described as follows: qHTS assay to identify small molecule agonists of the RXR signaling pathway - cell viability counter screen (AID 1159529). Further: nearly all actives have a fitted effect of over 50% in size. The method, boiled down:
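Cell viability is measured by CellTiter-Glo luminescence, 30 min at room temperature, in wells already read for beta-lactamase. Engineered HEK 293T cells (RXR-alpha-UAS-bla) are dosed 16 hr at 37 C. Tetraoctyl ammonium bromide serves as positive control.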

Assay [13] is described as follows: qHTS assay to identify small molecule antagonists of the retinoic acid receptor (RAR) signaling pathway (AID 1159552; further: nearly all actives have a fitted effect of over 50% in size). The method, boiled down: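 Quantitative HTS in C3RL4 RARE-luciferase reporter cells. Compounds were added with 1 uM (final) retinol; luminescence was read after 6 hr.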
A short description of assay [14]: qHTS assay to identify small molecule agonists of the retinoic acid receptor (RAR) signaling pathway (AID 1159553). Further: potency means the concentration at half of the fitted maximal effect. Conditions: C3RL4 RARE luciferase reporter, agonist, 6 h; activation: at 73.3 µM (top of the series) unless noted. Summed up: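 Reporter readout comes from luciferase under RARE control in C3RL4 cells; compound exposure lasts 6 hr at 37 C in 5% CO2, and luminescence is recorded following a 30 min room-temperature incubation with reagent.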

Assay [15] is described as follows: qHTS assay to identify small molecule antagonists of the retinoid acid receptor (RAR) signaling pathway - cell viability counter screen (AID 1159551). Further: nearly all actives have a fitted effect of over 35% in size. Summed up:
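Retinol-stimulated (1 uM final) C3RL4 cells, compound 6 h, 37 C; readout CellTiter-Glo luminescence (ATP) after 30 min RT incubation.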

Chain of Retinoic acid receptor RXR-alpha (Homo sapiens) (P19793 whole entry, looked up): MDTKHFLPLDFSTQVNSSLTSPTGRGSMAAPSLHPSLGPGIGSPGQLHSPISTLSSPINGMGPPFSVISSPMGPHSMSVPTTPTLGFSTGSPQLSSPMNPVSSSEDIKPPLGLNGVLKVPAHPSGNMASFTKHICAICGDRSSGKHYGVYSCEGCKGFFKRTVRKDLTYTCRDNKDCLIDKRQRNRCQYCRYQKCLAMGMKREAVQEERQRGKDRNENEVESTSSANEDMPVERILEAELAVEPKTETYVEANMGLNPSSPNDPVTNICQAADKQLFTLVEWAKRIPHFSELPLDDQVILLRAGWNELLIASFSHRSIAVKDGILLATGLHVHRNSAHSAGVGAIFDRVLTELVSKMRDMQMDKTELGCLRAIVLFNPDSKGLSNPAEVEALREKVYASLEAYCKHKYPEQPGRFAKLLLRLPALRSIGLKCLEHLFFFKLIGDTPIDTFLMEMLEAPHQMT

`c1nc[nH]n1`: the Potency result in [1], in [2], in [4], in [6], in assay [7] and in assay [8] was “inactive” each time. Besides, the Potency result in assay [9], in assay [11] and in assay [12] was “inactive” in each case. Besides, the call in assay [3], in assay [5] and in assay [10] was inactive.

`CCCCCCOC(=O)c1ccccc1C(=O)OCCCCCC`: the Potency entry in [1], in assay [2], in assay [4], in assay [6], in assay [7] and in assay [8] was “inactive” in each case. Moreover, the Potency entry in [9], in assay [11], in [12], in [13] and in assay [14] was “inactive” in each case. In addition, the compound was classed as inactive in assay [3], in [5] and in [10].

For `Cc1cc(Cl)ccc1OCCCC(=O)O`, the Potency result in [1], in assay [2], in [4], in assay [6], in assay [7] and in [8] was “inactive” throughout. Moreover, the Potency result in assay [9], in assay [12], in assay [13] and in assay [14] was “inactive” each time. The compound was classed as inactive in assay [3], in [5] and in assay [10].

For the compound `Cc1cc(C)cc(C)c1`, the Potency result in [1], in assay [2], in assay [4], in assay [6], in assay [7] and in assay [8] was “inactive” throughout. For the same compound, the Potency result in [9], in assay [11], in assay [12], in assay [13] and in assay [14] was “inactive” in each case. For the same compound, the compound was called inactive in [3], in assay [5] and in assay [10].

For `OCC(O)CO`, the Potency result in assay [1], in [2], in [4], in assay [6], in [7] and in [8] was “inactive” each time. Moreover, the Potency result in assay [9], in assay [12], in assay [15], in assay [13] and in [14] was “inactive” in each case. For the same compound, the call in [3], in assay [5] and in assay [10] was inactive.

Turning to `Oc1cc(Cl)ccc1Cl`, the Potency result in [1], in [2], in assay [4], in [6], in [7] and in [8] was “inactive” in each case. Besides, the Potency result in assay [9], in assay [11], in assay [12], in [13] and in assay [14] was “inactive” each time. Also, the result in assay [3], in assay [5] and in assay [10] was inactive.

As to `N[C@@H](Cc1ccc(N(CCCl)CCCl)cc1)C(=O)O`, the Potency entry in assay [1], in [2], in assay [4], in assay [6], in assay [9] and in [12] was “inactive” in each case. Moreover, the Potency result in assay [15] and in assay [14] was “inactive” in each case. The result in assay [3], in assay [5] and in [10] was inactive. Besides, the Potency was 16.8 µM (active) in assay [7]; 11.7 µM (active) and 13.3 µM (active) in [8].

Consider `c1ccc(-c2cccc(-c3ccccc3)c2)cc1`, for which the Potency entry in assay [1], in assay [2], in assay [4], in assay [6], in assay [7] and in [8] was “inactive” throughout. For the same compound, the Potency result in assay [9], in assay [11], in assay [12] and in assay [13] was “inactive” throughout. Moreover, the compound was classed as inactive in assay [3], in [5] and in [10]. The Potency in [14] was 6.93 µM (active) and 4.86 µM (active).

As for `CC(C)=CC1C(C(=O)OCc2coc(Cc3ccccc3)c2)C1(C)C` (stereo not drawn), the Potency result in [1], in [2], in assay [4], in [6], in assay [7] and in assay [9] was “inactive” in each case. For the same compound, the Potency entry in assay [15], in assay [13] and in [14] was “inactive” each time. Further, the call in assay [3], in assay [5] and in [10] was inactive. Further, in assay [8], the Potency is 48.6 µM (active).

Regarding `COP(=O)(OC)OC`, the Potency entry in assay [1], in assay [2], in assay [4], in assay [6], in [7] and in [8] was “inactive” each time. For the same compound, the Potency entry in [9], in [11] and in [12] was “inactive” throughout. Further, the result in assay [3], in assay [5] and in assay [10] was inactive.
